This note sets out measurements from PubChem BioAssay.

Values joined by “and” are separate entries in the source; they are usually repeats but may differ in a detail not shown here. Identical values can stand only once. Active and inactive are the calls of the source. Unless noted, no rule for the calls is given here.

Experiment [1] is described as follows: anti-His antibody binders, primary screen, artefact control for SMM control protein annotation, biochemical, small-molecule microarray, 635 nm fluorescence (AID 1128).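 Also: score merges feature fluorescence with signal-to-noise for each printed compound spot.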 Conditions: anti-His Alexa647 antibody binding, higher = more signal.
Experiment [2] relates to Human papillomavirus type 1a E7 protein (residues 1-88). Put plainly: HPV1a E7 small-molecule binders, primary screen, biochemical, small-molecule microarray, residues 1-88, 635 nm (AID 1129). Particulars: small-molecule microarray binding, fluorescence 635 nm; higher = more signal.
Experiment [3] addresses Focal adhesion kinase 1 (Homo sapiens) (UniProt Q05397). Put plainly: small-molecule microarray binders of FAK, primary screen, biochemical, 635/667 nm fluorescence, BSA, DTT (AID 1130).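 Also: composite of spot emission at 667 nm and signal to noise over triplicate slides.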 Particulars: PTK2 binding, 635 nm fluorescence, higher = more signal.
Experiment [4] has as its system Fibrinogen (Alexa647-labelled). Put plainly: fibrinogen binders on compound microarrays, profiling panel, artefact control for SMM control-protein annotation, biochemical, small-molecule microarray, 635/667 nm fluorescence (AID 1131).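 Also: z-score merges 667 nm fluorescence with per-spot signal-to-noise over triplicate slides.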 Particulars: fibrinogen-A647 binding fluorescence, higher = more signal.
The target of experiment [5] is Follistatin (Homo sapiens) (UniProt P19883). Put plainly: follistatin binders on small-molecule microarrays, primary screen, biochemical, small-molecule microarray, 635/667 nm fluorescence (AID 1132). Conditions: FST binding, 635 nm fluorescence, higher = more signal.
Follistatin (Homo sapiens), sequence (P19883 whole entry, looked up): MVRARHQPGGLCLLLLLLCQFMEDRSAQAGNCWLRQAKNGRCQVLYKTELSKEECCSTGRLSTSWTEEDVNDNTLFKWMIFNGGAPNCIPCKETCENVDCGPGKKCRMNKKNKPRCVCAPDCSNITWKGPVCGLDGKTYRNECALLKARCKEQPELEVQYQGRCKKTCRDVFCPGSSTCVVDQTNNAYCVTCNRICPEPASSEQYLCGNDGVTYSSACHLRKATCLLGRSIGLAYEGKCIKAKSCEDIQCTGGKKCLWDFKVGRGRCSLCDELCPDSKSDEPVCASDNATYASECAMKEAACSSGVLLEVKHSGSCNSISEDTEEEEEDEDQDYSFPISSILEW
In experiment [6] the target is Fibroblast growth factor 2 (Homo sapiens) (UniProt P09038). Put plainly: FGF2 binders on small-molecule microarrays, primary screen, biochemical, small-molecule microarray, 635/667 nm fluorescence (AID 1133). Conditions: small-molecule microarray binding, FGF2, fluorescence 635/667; higher = more signal.
Fibroblast growth factor 2 (Homo sapiens), sequence (P09038 whole entry, looked up): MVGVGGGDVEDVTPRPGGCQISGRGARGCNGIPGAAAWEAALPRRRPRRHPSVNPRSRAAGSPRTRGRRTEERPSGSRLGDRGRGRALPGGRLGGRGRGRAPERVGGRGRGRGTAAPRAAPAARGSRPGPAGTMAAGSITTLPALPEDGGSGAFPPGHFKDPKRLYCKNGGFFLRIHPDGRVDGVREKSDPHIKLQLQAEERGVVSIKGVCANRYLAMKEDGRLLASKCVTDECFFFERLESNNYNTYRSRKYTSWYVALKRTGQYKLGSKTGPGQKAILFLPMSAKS
Experiment [7] in a line: mitochondrial membrane potential change in A549 cells, profiling panel, cell-based, JC-1 fluorescence, basal, 24 h, 100 nL (AID 1138).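 Also: A549 lung adenocarcinoma cells under basal conditions with no added stimulus; test concentration not given here.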 Particulars: higher = more signal.
Another experiment has as its system Lefty1. The experiment is described as follows: Lefty1 binders on small-molecule microarrays, primary screen, biochemical, small-molecule microarray, 635/667 nm fluorescence (AID 1139). Particulars: small-molecule microarray binding, fluorescence 635/667; higher = more signal.
The subject of experiment [8] is wheat germ agglutinin (Triticum aestivum), Alexa647-labelled. Put plainly: wheat germ agglutinin binders on compound microarrays, profiling panel, artefact control for SMM control-protein annotation, biochemical, small-molecule microarray, 635/667 nm fluorescence (AID 1140).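 Also: score merges 667 nm feature emission with signal to noise over triplicate slides.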 Particulars: WGA-A647 binding, 635 nm fluorescence, higher = more signal.
Experiment [9] addresses Luciferin 4-monooxygenase (Photinus pyralis) (UniProt P08659). The experiment is described as follows: firefly luciferase enzyme inhibitors, primary screen, biochemical, luminescence, purified enzyme, 2006 set (AID 1141).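 Also: cell-free assay with purified firefly luciferase at 100 ng per well in PBS; test concentration not given here.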 Conditions: SteadyGlo luminescence, 30 min, higher = more signal, called active from +8 up or from −8 down.
For experiment [10], the system named is Wnt5a (protein binding on small-molecule microarray). Put plainly: Wnt5a binders on small-molecule microarray, primary screen, biophysical, 635/667 nm fluorescence (AID 1142).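 Also: fluorescence read at 667 nm with signal to noise per printed feature.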 Particulars: 635 nm fluorescence, higher = more signal.
Experiment [11] is described as follows: cell viability in Huh7 cells, primary screen, cytotoxicity control for HCV replication inhibitor project, CellTiter-Glo luminescence, basal, 48 h (AID 1143).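 Also: Huh7 hepatoma cells carrying a hepatitis C replication reporter with no stimulus; test concentration not given here.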 Particulars: Huh7 HCV replicon, higher = more signal, called active from +8 up or from −8 down.
A short description of experiment [12]: P. aeruginosa biofilm formation inhibitors, primary screen, PAO1 strain, BacTiter-Glo luminescence, LB-PBS (AID 1144). Conditions: 12 h, higher = more signal.
Experiment [13] can be described thus: CREB reporter modulators without forskolin, primary screen, cell-based, PC12, CRE-LacZ reporter, unstimulated (AID 1145). Particulars: no forskolin, luminescence, 4.5 h, higher = more signal, called active from +8 up or from −8 down.
A short description of experiment [14]: CREB reporter modulators under forskolin, primary screen, cell-based, PC12, CRE-LacZ reporter, forskolin-stimulated (AID 1146).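 Also: PC12 cells with 6xCRE LacZ reporter stimulated by forskolin 10 µM; beta-galactosidase reporter signal reflecting CREB driven transcription.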 Particulars: luminescence, 4.5 h, higher = more signal, called active from +8 up or from −8 down.
For experiment [15], the target named is Streptavidin (Streptomyces avidinii) (UniProt P22629). The experiment is described as follows: streptavidin binders on small-molecule microarray, primary screen, artefact control for SMM compound annotation, biophysical, 635/667 nm fluorescence (AID 1147).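 Also: signal reflects streptavidin binding to arrayed compounds as a control protein.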 Particulars: streptavidin binding, higher = more signal.
Streptavidin (Streptomyces avidinii), sequence (P22629 whole entry, looked up): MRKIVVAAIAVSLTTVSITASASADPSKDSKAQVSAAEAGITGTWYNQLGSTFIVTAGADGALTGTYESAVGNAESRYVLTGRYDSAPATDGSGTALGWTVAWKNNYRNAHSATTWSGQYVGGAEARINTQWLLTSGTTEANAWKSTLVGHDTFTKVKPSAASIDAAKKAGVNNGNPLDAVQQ
Experiment [16] is described as follows: small-molecule binders of probe aInhba, primary screen, biochemical, small-molecule microarray, 635/667 nm fluorescence (AID 1148).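 Also: score merges 667nm spot fluorescence with signal-to-noise for antibody binding to printed compounds.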 Conditions: higher = more signal.
Experiment [17] deals with Torsin-1A (Homo sapiens) (UniProt O14656). Put plainly: torsin A binders from cell lysate, primary screen, small-molecule microarray, wild-type, 635/667 nm (AID 1149). Conditions: COS7 hTOR1A-WT lysate, 635 nm fluorescence, higher = more signal.
Torsin-1A (Homo sapiens), sequence (O14656 whole entry, looked up): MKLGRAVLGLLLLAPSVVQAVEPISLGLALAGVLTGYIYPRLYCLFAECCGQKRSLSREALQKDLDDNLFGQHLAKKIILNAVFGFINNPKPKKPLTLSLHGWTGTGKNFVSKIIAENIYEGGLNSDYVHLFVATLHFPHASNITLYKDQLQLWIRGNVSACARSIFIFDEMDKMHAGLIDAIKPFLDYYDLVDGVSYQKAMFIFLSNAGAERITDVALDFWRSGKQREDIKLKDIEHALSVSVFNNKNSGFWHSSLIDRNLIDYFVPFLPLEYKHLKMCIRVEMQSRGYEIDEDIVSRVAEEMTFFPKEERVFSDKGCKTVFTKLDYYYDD
Experiment [18] shares this target. The experiment is described as follows: small-molecule binders of mutant TOR1A in lysate, primary screen, cell lysate, small-molecule microarray, COS7 lysate, 635/667 nm fluorescence (AID 1150).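 Also: score pools 667 nm emission and signal to noise measuring lysate protein binding.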 Conditions: COS7 hTOR1A mutant lysate, 635 nm fluorescence, higher = more signal.
Experiment [19] has as its system Sonic hedgehog protein (Shh). The experiment is described as follows: small-molecule binders of Shh protein, primary screen, biochemical, small-molecule microarray, 635/667 nm fluorescence (AID 1151).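 Also: Shh protein binding to compounds spotted on small-molecule microarray slides; score combines spot fluorescence intensity with signal-to-noise across triplicate slides.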 Conditions: small-molecule microarray binding, 635 nm fluorescence; higher = more signal.

Focal adhesion kinase 1 (Homo sapiens), sequence (Q05397 whole entry, looked up): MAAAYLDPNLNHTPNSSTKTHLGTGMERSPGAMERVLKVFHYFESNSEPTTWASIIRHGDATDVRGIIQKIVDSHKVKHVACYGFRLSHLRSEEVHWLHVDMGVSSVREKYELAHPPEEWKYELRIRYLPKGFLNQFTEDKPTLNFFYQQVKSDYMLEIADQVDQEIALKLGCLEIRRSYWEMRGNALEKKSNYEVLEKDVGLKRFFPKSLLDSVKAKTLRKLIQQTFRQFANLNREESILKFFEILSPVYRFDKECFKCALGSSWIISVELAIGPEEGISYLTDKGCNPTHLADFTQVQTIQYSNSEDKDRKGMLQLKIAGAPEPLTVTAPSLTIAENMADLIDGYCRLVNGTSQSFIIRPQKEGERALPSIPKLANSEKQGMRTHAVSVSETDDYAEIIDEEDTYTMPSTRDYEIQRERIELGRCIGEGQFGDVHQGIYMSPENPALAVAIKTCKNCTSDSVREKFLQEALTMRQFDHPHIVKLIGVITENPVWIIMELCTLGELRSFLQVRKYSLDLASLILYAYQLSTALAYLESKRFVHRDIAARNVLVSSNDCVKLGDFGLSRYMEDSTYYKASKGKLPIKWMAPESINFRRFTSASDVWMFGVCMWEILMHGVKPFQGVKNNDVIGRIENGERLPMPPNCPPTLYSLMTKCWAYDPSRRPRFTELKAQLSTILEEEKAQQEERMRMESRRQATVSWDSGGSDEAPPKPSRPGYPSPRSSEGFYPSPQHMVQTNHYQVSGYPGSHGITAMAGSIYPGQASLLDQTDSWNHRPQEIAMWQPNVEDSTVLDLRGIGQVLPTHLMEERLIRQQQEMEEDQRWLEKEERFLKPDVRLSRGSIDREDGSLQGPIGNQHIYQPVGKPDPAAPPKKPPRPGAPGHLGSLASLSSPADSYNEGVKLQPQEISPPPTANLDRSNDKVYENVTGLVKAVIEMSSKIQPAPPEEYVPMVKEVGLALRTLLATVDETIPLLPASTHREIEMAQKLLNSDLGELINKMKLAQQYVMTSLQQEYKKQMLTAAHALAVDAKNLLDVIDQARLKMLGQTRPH
Luciferin 4-monooxygenase (Photinus pyralis), sequence (P08659 whole entry, looked up): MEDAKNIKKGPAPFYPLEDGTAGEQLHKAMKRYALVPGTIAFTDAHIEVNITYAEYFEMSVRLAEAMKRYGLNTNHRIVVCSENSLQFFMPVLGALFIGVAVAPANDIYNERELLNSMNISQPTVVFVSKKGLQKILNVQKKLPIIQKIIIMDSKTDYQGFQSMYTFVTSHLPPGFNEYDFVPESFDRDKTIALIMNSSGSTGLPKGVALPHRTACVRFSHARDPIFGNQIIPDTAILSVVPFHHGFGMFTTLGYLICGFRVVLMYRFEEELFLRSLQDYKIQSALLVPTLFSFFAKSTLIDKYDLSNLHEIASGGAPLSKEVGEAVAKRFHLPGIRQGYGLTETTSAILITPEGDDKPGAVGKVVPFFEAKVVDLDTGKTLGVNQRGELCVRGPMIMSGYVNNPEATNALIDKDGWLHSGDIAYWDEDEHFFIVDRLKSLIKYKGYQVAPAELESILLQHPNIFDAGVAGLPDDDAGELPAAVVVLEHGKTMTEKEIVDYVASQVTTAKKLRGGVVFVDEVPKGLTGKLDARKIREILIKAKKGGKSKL

With `C=CCN(C(=O)C(c1cccs1)N(C(=O)/C=C\C(=O)O)C(C)(C)CO)C(C)(C)C` (stereo not given), the composite z-score in experiment [1] is -0.119 and 1.08; in experiment [2], 0.0785 and -0.562; in [3], -0.033 and 0.193; in experiment [4], -0.654 and 0.99; in experiment [5] it was -0.493 and -1.32; in experiment [6] it was -0.454 and -0.588. For the same compound, the composite z-score in the experiment on Lefty1 was -1.35 and -1.25; in experiment [8] it was -0.452 and -0.231; in experiment [10], -0.291 and -0.768; in experiment [15] it was -0.689 and -1.22; in experiment [16], -0.0581 and -0.0791; with Torsin-1A (Homo sapiens) [17] it was -0.331 and -0.511. The composite z-score with Torsin-1A (Homo sapiens) [18] is 0.214 and 1.51; in [19], -0.645 and -0.105. Besides, the z-score is 1.12 and 0.815 in [7]; -1.45 (inactive) and -0.975 (inactive) in experiment [9]; -0.261 (inactive) and 0.272 (inactive) in [11]; -1.52 (inactive) and -1.38 (inactive) in [12]; -0.887 (inactive) and -0.761 (inactive) in experiment [13]; -0.706 (inactive) and -0.329 (inactive) in [14].

For `CCOC(=O)NN=C1C[C@@H](O)[C@@H](O)[C@@H]2[C@@H]3C(=O)N(Cc4ccccc4)C(=O)[C@@H]3CC[C@@H]12`, the composite z-score is 0.82 in experiment [1]; 0.561 in experiment [2]; -0.118 in experiment [3]; 0.669 in [4]; 0.408 in [5]; 0.371 in experiment [6]. Besides, the composite z-score in the experiment with Lefty1 is 0.665; in experiment [8] it was 0.0775; in [10], -0.0099; in experiment [15], -0.199; in experiment [16] it was -0.178; with Torsin-1A (Homo sapiens) [17] it was 0.832. Moreover, the composite z-score with Torsin-1A (Homo sapiens) [18] was found to be 0.304; in [19], 0.773. The z-score is -0.222 in experiment [7]; 0.66 (inactive) in experiment [9]; 0.162 (inactive) in [11]; -0.0519 (inactive) in experiment [12]; 0.52 (inactive) in experiment [13]; 0.0513 (inactive) in experiment [14].

As for `COC(=O)c1c2oc(c1C(=O)OC)C(=O)N[C@@H](Cc1ccccc1)Cn1cc(nn1)C1(CCCCC1)NC(=O)N[C@H](CO)CC2`, the composite z-score was 2.15 and -0.277 in [1]; 1.09 and 0.558 in experiment [2]; 0.105 and 0.0367 in [3]; 1.01 and 0.223 in [4]; 1.38 and 0.484 in [5]; 1.41 and 0.184 in [6]. In addition, the composite z-score is 0.956 and 0.506 in the experiment with Lefty1; 0.462 and -0.0588 in experiment [8]; 0.547 and 0.189 in [10]; 0.216 and 0.517 in experiment [15]; 0.271 and -0.103 in experiment [16]; 0.212 and 0.403 with Torsin-1A (Homo sapiens) [17]. Besides, the composite z-score with Torsin-1A (Homo sapiens) [18] was -0.0506 and 0.489; in [19], 1.28 and 0.781. The z-score in [7] is 1.53 and 3.28; in experiment [9], -1.19 (inactive) and -0.739 (inactive); in [11], -0.237 (inactive) and -0.109 (inactive); in [12] it was -1.23 (inactive) and -0.509 (inactive); in [13], 0.484 (inactive) and 3.25 (inactive); in experiment [14], -0.635 (inactive) and -0.0904 (inactive).

On to `CC(C)=NOCc1ccc(-c2cn([C@@H]3COC[C@H]3O)nn2)cc1`, for which the composite z-score is 1.03 in [1]; 0.245 in experiment [2]; -0.115 in [3]; -0.4 in experiment [4]; 0.218 in [5]; 0.299 in experiment [6]. Besides, the composite z-score in the experiment with Lefty1 is 0.402; in experiment [8], -0.132; in experiment [10] it was 0.184; in experiment [15], 0.562; in [16], -0.128; with Torsin-1A (Homo sapiens) [17], 0.538. The composite z-score in the experiment with Torsin-1A (Homo sapiens) [18] turned out to be 0.162; in experiment [19], 0.169. The z-score was 0.11 in experiment [7]; -1.12 (inactive) in experiment [9]; 0.164 (inactive) in [11]; 1.08 (inactive) in [12]; 1.47 (inactive) in experiment [13]; 0.607 (inactive) in experiment [14].

Take `COC(=O)C1=C(C)N(Cc2ccccc2)C2=C3C(=O)CCC[C@@H]3[C@@](O)(C(=O)OC)C(=O)N2[C@@H]1c1ccccc1`: the composite z-score in experiment [1] is 0.043 and -0.496; in [2], 0.501 and 0.0093; in experiment [3], -0.12 and 0.177; in experiment [4], 0.335 and -1.14; in [5], 0.584 and 0.158; in experiment [6] it was 0.997 and 0.581. The composite z-score with Lefty1 was 0.573 and 0.217; in [8], 0.121 and -1.1; in experiment [10] it was -0.0849 and 0.288; in experiment [15], 0.14 and -0.503; in [16], 0.155 and -0.0762; in the experiment with Torsin-1A (Homo sapiens) [17], 0.555 and -0.0343. In addition, the composite z-score in the experiment with Torsin-1A (Homo sapiens) [18] was 0.844 and 0.0578; in [19], 0.544 and 0.586. Besides, the z-score in [7] is 1.22 and 0.728; in [9], -1.29 (inactive) and -1.47 (inactive); in [11], -0.5 (inactive) and -1.53 (inactive); in experiment [12] it was 0.311 (inactive); in [13], 1.65 (inactive) and 1.38 (inactive); in experiment [14], 0.703 (inactive) and -1.7 (inactive).

On to `C=CCN(CCCCC)C(=O)C1N(c2c(Cl)cccc2CO)C(=O)C2C(C(=O)O)C3C=CC21O3` (stereo not given), for which the composite z-score in [1] is -1.91 and -0.805; in [2], -0.751 and -1.1; in [3], -0.845 and -0.37; in experiment [4], -1.41 and -1.31; in experiment [5], -2.55 and -0.968; in [6], -2.42 and -2.09. Further, the composite z-score was -1.6 and -1.98 in the experiment on Lefty1; -2.05 and -1.28 in experiment [8]; -0.65 and -1.3 in experiment [10]; -1.41 in experiment [15]; -0.258 and -0.152 in [16]; -1.44 and -3.52 with Torsin-1A (Homo sapiens) [17]. Further, the composite z-score with Torsin-1A (Homo sapiens) [18] is -1.09 and -2.63; in experiment [19], -0.333 and -1.79. In addition, the z-score in experiment [7] was -1.02 and -0.472; in experiment [9], 0.975 (inactive) and 0.308 (inactive); in [11], 0.0928 (inactive) and -0.313 (inactive); in experiment [12] it was -0.568 (inactive) and -0.00991 (inactive); in experiment [13], 0.467 (inactive) and 0.199 (inactive); in experiment [14], 0.209 (inactive) and -0.0386 (inactive).

Consider `C=CCN(C(=O)C1N(CCCCCCO)C(=O)C2C(C(=O)O)C3C=CC21O3)c1ccc(OC)cc1` (stereo not given), for which the composite z-score in [1] was -1.91 and -1.82; in experiment [2] it was -1.26 and -1.68; in experiment [3], 0.85 and -0.212; in experiment [4], -1.05 and -2.02; in experiment [5] it was -1.83 and -1.96; in experiment [6], -2.95 and -1.96. The composite z-score with Lefty1 was -2.4 and -2.28; in experiment [8], -0.537 and -0.483; in experiment [10], 1.04 and -0.561; in experiment [15] it was -0.825 and -0.728; in experiment [16], -0.0791 and -0.0279; in the experiment with Torsin-1A (Homo sapiens) [17], -3.03 and -2.03. The composite z-score is -1.75 and -1.28 with Torsin-1A (Homo sapiens) [18]; -1.27 and -1.42 in experiment [19]. The z-score in experiment [7] was 1.34 and 0.478; in experiment [9], -1.09 (inactive) and -1.38 (inactive); in experiment [11], 0.191 (inactive) and 0.252 (inactive); in [12], 1.51 (inactive); in experiment [13] it was 0.0564 (inactive) and 0.724 (inactive); in experiment [14] it was -0.933 (inactive) and -0.173 (inactive).
